Here are results for 42 molecules from PubChem BioAssay AID1851 (National Center for Advancing Translational Sciences (NCATS), 2009).

As usually defined, the AC50 is the concentration at which the activity in the assay is half-maximal.

Where “and” joins values, the source holds several entries; their conditions need not be identical. Equal values may be shown once. In all, about 16,000 compounds went through this assay and about 5,100 (32%) were called active. Inconclusive results (about 25%) are left out. The list shows a part of the results. A number with no mark means an inactive call. Calls come from the whole dose curve; as a rule, active = well fitted curve in the direction sought with a large enough effect; inconclusive = small, poorly fitted or top-dose-only effect, or effect the other way; inactive = no such curve, though single readings can be large or run the other way.
% is set by controls: 0 for no effect and ±100 for the full control effect.

In the assay the target is Cytochrome P450 3A4 (Homo sapiens) (UniProt P08684). The assay can be described thus: Cytochrome panel assay with activity outcomes. The following applies: recombinant CYP, pro-luciferin dealkylation, luminescence, p450-cyp3a4; series mostly up to 57.1 µM; activity, negative = inhibition: at the top concentration.
Cytochrome P450 3A4 (Homo sapiens), sequence (P08684 whole entry, looked up): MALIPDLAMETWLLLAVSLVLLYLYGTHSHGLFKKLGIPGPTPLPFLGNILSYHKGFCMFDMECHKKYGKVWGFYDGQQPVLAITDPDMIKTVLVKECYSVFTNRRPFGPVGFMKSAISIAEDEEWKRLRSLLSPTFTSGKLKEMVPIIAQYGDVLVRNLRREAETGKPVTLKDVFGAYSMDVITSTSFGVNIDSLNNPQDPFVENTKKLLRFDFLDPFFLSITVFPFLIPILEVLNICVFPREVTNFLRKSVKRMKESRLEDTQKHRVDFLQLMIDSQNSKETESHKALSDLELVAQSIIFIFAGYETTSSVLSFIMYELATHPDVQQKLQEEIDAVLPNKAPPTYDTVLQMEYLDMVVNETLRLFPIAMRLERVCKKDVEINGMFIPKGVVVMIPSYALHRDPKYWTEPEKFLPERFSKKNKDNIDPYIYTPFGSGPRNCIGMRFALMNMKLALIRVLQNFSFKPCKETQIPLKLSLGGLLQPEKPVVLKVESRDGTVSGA
In the case of `O=C1NCN(c2ccccc2)C12CCN(CCCOc1ccc(F)cc1)CC2`, the “activity, negative = inhibition” value was 18.9%. For the molecule `COc1ccc(NC(=O)NC2CC3CCCC(C2)N3Cc2ccccc2)cc1` (configuration not stated), the “activity, negative = inhibition” value was 16.8%.

For `CN1[C@H]2CC(=O)C[C@@H]1[C@@H](O)C2`, the “activity, negative = inhibition” value is -6.95% [at 25.6 µM].

With `C[C@H](Br)C(=O)N[C@H](CO)C(=O)O`, the activity, negative = inhibition was 8.21% [at 11.4 µM].

On to `C[C@@]12CC[C@H]3[C@H](CC=C4C[C@@H](O)CC[C@@]43C)[C@@H]1CC[C@@H]2N(CCO)CCO`, for which the activity, negative = inhibition was 12.7% [at 11.4 µM]. As to `OC(c1ccccc1)(c1ccccc1)C1CCNCC1`, the activity, negative = inhibition is -16.4% [at 25.6 µM].

Take `NCCCN1CCN(c2ccccc2)CC1`: the activity, negative = inhibition was -17.3% [at 11.4 µM]. For `N[C@H](CP(=O)(O)O)C(=O)O`, the “activity, negative = inhibition” value was -1.26%. As to `N=C(N)SCc1ccc(Cl)c2ccccc12` (tested in a mixture with another compound), the activity, negative = inhibition was -2.18% [at 11.4 µM] and 15.2% [at 11.4 µM].

Consider `Cc1ccc2c(c1)N(CCC(=O)N1CCC3(CC1)OCCO3)C(=O)C(C)O2` (configuration not stated), for which the AC50 is 2 µM (active). Turning to `O=P(O)(O)CCP(=O)(O)O`, the activity, negative = inhibition was 6.5% [at 11.4 µM].

For `CC1=CC(=O)C2=C(C)C[C@@H](O)[C@@H]3[C@@H](OC(=O)[C@H]3C)[C@H]12`, the activity, negative = inhibition was -15.3% [at 25.6 µM]. Same read-out and setting: in the case of `N[C@@H](CCCP(=O)(O)O)C(=O)O` it was -6.54%. Take `O=C(O)CS(=O)(=O)C(c1ccccc1)c1ccccc1`: the “activity, negative = inhibition” value is 2.64% [at 11.4 µM]. Consider `O=C(O)[C@@H]1[C@H](C(=O)O)[C@]2(Cl)C(Cl)=C(Cl)[C@@]1(Cl)C2(Cl)Cl`, for which the activity, negative = inhibition is -9.54% [at 11.4 µM].

Regarding `CCCN[C@@H]1CCc2c(OC)cccc2[C@@H]1C`, the “activity, negative = inhibition” value is -22.1%. With `O=P(Nc1c(Cl)cccc1Cl)(c1ccccc1)c1nc2c(s1)CCCC2` (configuration not stated), the AC50 was 11.2 µM (active). Take `C[N+](C)(C)CCCCCCCCCC[N+](C)(C)C`: the “activity, negative = inhibition” value is -7.31%. On to `CC(C)[C@@]1(NC(=O)[C@@H]2C[C@H]3c4cccc5[nH]cc(c45)C[C@@H]3N(C)C2)O[C@]2(O)[C@H]3CCCN3C(=O)CN2C1=O`, for which the activity, negative = inhibition was 24.7% [at 25.6 µM].

For `O=C1CN=C(c2cccs2)c2c(sc3c2CCCC3)N1`, the AC50 is 15.8 µM (active). `COc1ccc2[nH]cc(CCN(C)C)c2c1`: the “activity, negative = inhibition” value was -11.1%. On to `c1csc(CN2CCC3(CCNCC3)CC2)n1`, for which the activity, negative = inhibition result was “inactive”.

Regarding `C(=NC12CN3CN(CN(C3)C1)C2)c1cccs1`, the “activity, negative = inhibition” value is 6.71%. Consider `CCNC(=O)[C@@H]1O[C@@H](n2cnc3c(N)ncnc32)[C@@H](O)[C@H]1O`, for which the “activity, negative = inhibition” value was -2.41%.

Regarding `NN=C(N)N`, the “activity, negative = inhibition” value was -9.75%. In the case of `CN1CCCC2(CCN(C(=O)c3ccncc3)CC2)C1`, the “activity, negative = inhibition” value is -21.7%. Regarding `Nc1nc(N)c2nc(CNc3ccc(C(=O)N[C@H](CCC(=O)O)C(=O)O)cc3)cnc2n1`, the “activity, negative = inhibition” value was 4.59%. Regarding `COc1ccc(C[C@H]2c3cc(OC)c(OC)cc3CCN2C)cc1OC`, the activity, negative = inhibition was -26.2% [at 25.6 µM]. With `O=c1[nH]c(=O)n(CCc2ccc(F)cc2)c(O)c1C=NCCCN1CCOCC1`, the AC50 was 11.2 µM (active). As for `C[C@@]12C=CC(=O)C=C1CC[C@@H]1C2=CC[C@]2(C)[C@@H]1CC[C@H]2C(=O)CN1CCN(c2cc(N3CCCC3)nc(N3CCCC3)n2)CC1`, the AC50 is 3.16 µM (active). As for `N[C@H](Cc1o[nH]c(=O)c1Cl)C(=O)O`, the activity, negative = inhibition entry was “inactive”. Regarding `NNC(=O)c1ccc(O)cc1`, the AC50 was 5.01 µM (active). With `CN1[C@@H]2CC[C@H]1CC(O)C2` (some centres not stated), the activity, negative = inhibition is 0.0981% [at 25.6 µM].

For the molecule `Cc1nc2sccc2c(=O)n1-c1ccccc1Cl`, the activity, negative = inhibition is 4.91% [at 2.29 µM]. As to `CC(=NCc1ccco1)c1c(O)n(-c2ccccc2)c(=O)[nH]c1=O`, the “activity, negative = inhibition” value is 11.3%. For the molecule `C[N+](C)(C)CC(=O)O`, the “activity, negative = inhibition” value was -1.03%. For the molecule `CC(C)N[C@@H](C)Cc1ccc(I)cc1`, the “activity, negative = inhibition” value is -6.5%. `[N-]=[N+]=CC(=O)CC[C@H](N)C(=O)O`: the “activity, negative = inhibition” value is -9.62% [at 11.4 µM]. Consider `COc1cc2cc(c1Cl)N(C)C(=O)C[C@H](OC(=O)C(C)C)[C@]1(C)O[C@@H]1[C@@H](C)[C@H]1C[C@](O)(NC(=O)O1)[C@@H](OC)/C=C\C=C(\C)C2`, for which the activity, negative = inhibition was -29.4% [at 11.4 µM]. Turning to `C(#CCN1CCCC1)CN1CCCC1`, the activity, negative = inhibition is -0.507% [at 25.6 µM].

As for `CCCN(CCC)[C@@H]1CCc2c(OC)cccc2[C@@H]1C`, the “activity, negative = inhibition” value is -4.58%. With `CNC(=S)NC1CC2CCCC(C1)N2CC(C)C` (configuration not stated), the “activity, negative = inhibition” value is -10%.
